The source of these data is PubChem BioAssay.

Activity calls are given as the source filed them. Rule as the data show it: active = inhibition above about 28%; inactive = the rest.

The experiment in a line: StAR promoter reporter inhibitors, counter-screen for LRH-1 inverse agonist project, cell-based, luminescence, high throughput (AID 651611). The note with it: StAR promoter luciferase reporter counterscreen, at 3.6 µM, stronger effect = higher value. Background: Counterscreens check selectivity or assay interference.
Take `COc1cc(N)c2ncccc2c1Cl`: the inhibition is -0.07% (inactive).
For `C/C(=N/N1CCN(Cc2cccc3ccccc23)CC1)c1cccnc1`, the inhibition is -12% (inactive).
Regarding `Cc1nn(CC(=O)NCCC2=CCCCC2)c(C)c1[N+](=O)[O-]`, the inhibition was 17.5% (inactive).
For the compound `CCOc1ccc(CCNC(=O)COC(=O)c2cc([N+](=O)[O-])ccc2N2CCOCC2)cc1OCC`, the inhibition is 9.91% (inactive).
On to `O=C(CSc1nnc(Cc2cccs2)n1Cc1ccco1)Nc1ccc(Cl)cc1Cl`, for which the inhibition is 9.49% (inactive).
Consider `O=C(c1cc(-c2ccco2)nc2ccccc12)N(Cc1nnc(-c2ccc(Cl)cc2)o1)C1CC1`, for which the inhibition is -6.37% (inactive).
As for `COc1ccc(NC(=O)COc2ccc(N(C)S(=O)(=O)c3ccc(Cl)cc3)cc2)cc1OC`, the inhibition was 18.5% (inactive).
Take `CC(O)(c1cccnc1)c1nc(-c2cccc(C#N)c2)cs1` (stereo unspecified): the inhibition was 5.87% (inactive).
Regarding `C=CC(=O)Nc1cccc(Oc2ncnc3[nH]cc(-c4cnc5ccccc5c4)c23)c1`, the inhibition is 27.3% (inactive).
For `COc1ccc(C2=CC(=O)CC(C)(C)C2)cc1OC`, the inhibition was -7.16% (inactive).
With `O=C(CSc1nnc(CNC(=O)c2c(F)cccc2F)o1)Nc1ccc2c(c1)OCCO2`, the inhibition was 9.56% (inactive).
On to `O=C(CSc1n[nH]c(-c2ccccc2)n1)Nc1ccc(N2CCOCC2)cc1`, for which the inhibition is 1.99% (inactive).
Take `COc1ccc2nc(N3CCC(O)CC3)c(C#N)cc2c1`: the inhibition is -24.2% (inactive).
For the compound `Cc1ccc(S(=O)(=O)NCc2ccncc2)cc1`, the inhibition is 5.31% (inactive).
For the compound `COc1ccc(NC(=O)CSC2=NCCN2)cc1`, the inhibition was -2.78% (inactive).
Turning to `O=[N+]([O-])c1ccc(N2CCCC2)nc1N1CCCC1`, the inhibition was 11.1% (inactive).

As usually defined, the inhibition is the change of the read-out against control, counted positive when it falls.
